Laboratory results taken from PubChem BioAssay (NCI).
Where “and” joins values, the source holds several entries; their conditions need not be identical. Equal entries are not always repeated. Compounds without any hit were thinned out: in the full panel of roughly 79,000, 15% have a hit. Where a structure was tested more than once in an assay, its records may differ in their call. Calls of active or inactive are those of the source. Cut-off read from the data, not from the text of the source: active = growth inhibition above about 70%; inactive = the rest.

Legend:
[1] = NCI Yeast Anticancer Drug Screen. Data for the rad50 strain (AID 155);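 note: 0% = growth of vehicle-only cultures of the same strain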; conditions: S. cerevisiae rad50 strain growth inhibition, stronger effect = higher value
Outline: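 Cells are treated with compound, grown, and their growth is then scored against vehicle-only cultures of the same repair-deficient yeast strain.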

[2] = NCI Yeast Anticancer Drug Screen. Data for the mec2-1 strain (AID 157); conditions: S. cerevisiae mec2-1 strain, stronger effect = higher value
Outline: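 Readout is yeast growth inhibition, normalised to vehicle-treated controls, in the mec2-1 strain exposed to compound.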

[3] = NCI Yeast Anticancer Drug Screen. Data for the sgs1 mgt1 strain (AID 161);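 note: 0% = growth of cultures given vehicle only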; conditions: S. cerevisiae sgs1 mgt1 strain, stronger effect = higher value
Outline: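 Compounds are added to genetically altered yeast, and growth is compared with cultures given vehicle alone to give percent inhibition.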

[4] = NCI Yeast Anticancer Drug Screen. Data for the cln2 rad14 strain (AID 165);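 note: 0% = growth equal to vehicle treated cultures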; conditions: S. cerevisiae cln2 rad14 strain, stronger effect = higher value
Outline: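 Relative to vehicle controls, growth inhibition of compound-treated cln2 rad14 yeast was recorded.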

[5] = NCI Yeast Anticancer Drug Screen. Data for the bub3 strain (AID 167); conditions: S. cerevisiae bub3 mutant strain, stronger effect = higher value
Outline: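 Part of a panel of yeast mutants defective in DNA damage repair or cell cycle regulation. Each strain is grown with compound, and inhibition is calculated relative to solvent-treated cultures.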

[6] = NCI Yeast Anticancer Drug Screen. Data for the mlh1 rad18 strain (AID 175); conditions: S. cerevisiae mlh1 rad18 strain growth inhibition, stronger effect = higher value
Outline: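 Test agents were incubated with a yeast strain of defined genotype (DNA damage repair defect). Inhibition of growth was derived by comparison with vehicle-exposed cultures.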

[7] = at 5.0 µM (retest, dose inferred, filed as 0.5)
[8] = at 50.0 µM (retest, dose inferred, filed as 5.0)

Compound | growth inhibition [1, 7] | growth inhibition [1, 8] | growth inhibition ([1]; at 50.0 µM) | growth inhibition [2, 7] | growth inhibition [2, 8] | growth inhibition ([2]; at 50.0 µM) | growth inhibition [3, 7] | growth inhibition [3, 8] | growth inhibition ([3]; at 50.0 µM) | growth inhibition [4, 7] | growth inhibition [4, 8] | growth inhibition ([4]; at 50.0 µM) | growth inhibition [5, 7] | growth inhibition [5, 8] | growth inhibition ([5]; at 50.0 µM) | growth inhibition [6, 7] | growth inhibition [6, 8] | growth inhibition ([6]; at 50.0 µM)
COC1=C(C)C(=O)c2c(c(COC(N)=O)c3n2CC2C3N2C)C1=O (stereo unspecified) | 37% (inactive) | 65% (inactive) | 93% (active) | 2% (inactive) | 52% (inactive) | 95.3% (active) | 30% (inactive) | 74% (active) | 73.8% (active) | -8% (inactive) | 72% (active) | 87.1% (active) | 8% (inactive) | 27% (inactive) | 78.1% (active) | 13% (inactive) | 93% (active) | 96% (active)
Nc1ccc(Cl)cc1C(=O)c1ccccc1Cl | -3% (inactive) | 99% (active) | 97.4% (active) | -3% (inactive) | 99% (active) | 97.2% (active) | -2% (inactive) | 99% (active) | 97.5% (active) | -9% (inactive) | 98% (active) | 80.8% (active) | -12% (inactive) | 99% (active) | 87.5% (active) | -1% (inactive) | 99% (active) | 96.8% (active)
N#C[SH2+].N#C[SH2+].N#C[SH2+].N#C[SH2+].[Cu+2].c1ccc(C[P+](c2ccccc2)(c2ccccc2)c2ccccc2)cc1 | 14% (inactive) | 87% (active) | 96.8% (active) | 5% (inactive) | 95% (active) | 97.8% (active) | 21% (inactive) | 91% (active) | 97.9% (active) | -8% (inactive) | 82% (active) | 90.7% (active) | 5% (inactive) | 90% (active) | 92.9% (active) | 45% (inactive) | 97% (active) | 97.2% (active)
CC[C@@]1(O)C(=O)OCc2c1cc1n(c2=O)Cc2cc3cc4c(cc3nc2-1)OCO4 | 95% (active) | 92% (active) | 72.4% (active) | 97% (active) | 94% (active) | 81.3% (active) | 91% (active) | 85% (active) | 80.9% (active) | 48% (inactive) | 47% (inactive) | 71.7% (active) | 85% (active) | 83% (active) | 74.3% (active) | 91% (active) | 89% (active) | 34.4% (inactive)
CCN(CC)P1(=O)OC(c2ccccc2)=CCN1c1ccc(OC)cc1 (stereo unspecified) | 0% (inactive) | 85% (active) | 97.3% (active) | -1% (inactive) | 82% (active) | 95.3% (active) | -24% (inactive) | 95% (active) | 97.8% (active) | -7% (inactive) | 78% (active) | 83% (active) | 10% (inactive) | 91% (active) | 96.2% (active) | 2% (inactive) | 91% (active) | 96.3% (active)
C[C@@H]1CCC2[C@@H](C)[C@H](O[C@H]3O[C@@H]4O[C@@]5(C)CCC6[C@H](C)CCC([C@H]3C)[C@]64OO5)O[C@@H]3O[C@@]4(C)CCC1[C@@]23OO4 (stereo partly specified) | 92% (active) | 93% (active) | 90.2% (active) | 95% (active) | 94% (active) | 91.6% (active) | 94% (active) | 95% (active) | 92% (active) | 79% (active) | 93% (active) | 89.7% (active) | 92% (active) | 94% (active) | 91.2% (active) | 93% (active) | 93% (active) | 90.8% (active)
Brc1ccc(N2C[N+](c3ccc(Br)cc3)=NC(c3ccccc3)=N2)cc1 | 23% (inactive) | 94% (active) | 97.5% (active) and 18.3% (inactive) | -2% (inactive) | 96% (active) | 97.8% (active) and -1.3% (inactive) | 6% (inactive) | 92% (active) | 98.5% (active) and 10.9% (inactive) | 16% (inactive) | 98% (active) | 98.5% (active) and 10.1% (inactive) | 2% (inactive) | 99% (active) | 98.5% (active) and -3.05% (inactive) | 9% (inactive) | 97% (active) | 98.3% (active) and 13.1% (inactive)
CCCN1CN(c2ccccc2)C2(CCN(CCCC(=O)c3ccc(F)cc3)CC2)C1=O | 11% (inactive) | 17% (inactive) | 35.7% (inactive) | 7% (inactive) | 14% (inactive) | -4.4% (inactive) | -17% (inactive) | 12% (inactive) | 60.5% (inactive) | 6% (inactive) | 20% (inactive) | 15.6% (inactive) | 4% (inactive) | 35% (inactive) | 38.9% (inactive) | 22% (inactive) | 30% (inactive) | 20.4% (inactive)
CC1C2C=CC1C(c1c3ccc(=O)c(O)c-3oc3c(O)c(O)ccc13)C2C(=O)O (stereo unspecified) | 11% (inactive) | 33% (inactive) | 17% (inactive) | -1% (inactive) | 10% (inactive) | 47.8% (inactive) | 2% (inactive) | 33% (inactive) | 53% (inactive) | -23% (inactive) | 0% (inactive) | -35.2% (inactive) | 9% (inactive) | 37% (inactive) | -8.35% (inactive) | 7% (inactive) | 35% (inactive) | 8.3% (inactive)
C=Cc1ccccc1 (tested in a mixture with another compound) | -1% (inactive) | 2% (inactive) | 16.1% (inactive) and 1.1% (inactive) and -7.7% (inactive) | -6% (inactive) | 0% (inactive) | -1.35% (inactive) and 6.9% (inactive) and -3.75% (inactive) | -2% (inactive) | -1% (inactive) | -11.2% (inactive) and -6.85% (inactive) and -12.4% (inactive) | -3% (inactive) | 3% (inactive) | 1.25% (inactive) and -3.6% (inactive) and 2.15% (inactive) | -5% (inactive) | -4% (inactive) | 23.4% (inactive) and 14.5% (inactive) and 6.1% (inactive) | -1% (inactive) | 1% (inactive) | 12.4% (inactive) and 31.1% (inactive) and -6.6% (inactive)
CCC/C=[CH]/[Hg][Cl] | 99% (active) | 99% (active) | 99.2% (active) | 100% (active) | 100% (active) | 99.5% (active) | 100% (active) | 99% (active) | 99.5% (active) | 97% (active) | 99% (active) | 99.3% (active) | 99% (active) | 99% (active) | 99.4% (active) | 100% (active) | 99% (active) | 99.4% (active)
CCC(C)(C)c1ccc(O)cc1 | -1% (inactive) | 16% (inactive) | -19.3% (inactive) and 59.8% (inactive) | -3% (inactive) | 0% (inactive) | -17.4% (inactive) and 40.9% (inactive) | -10% (inactive) | 5% (inactive) | -10.9% (inactive) and 63% (inactive) | 1% (inactive) | -4% (inactive) | -15.2% (inactive) and -13.6% (inactive) | 2% (inactive) | 7% (inactive) | -28.6% (inactive) and 38.3% (inactive) | -2% (inactive) | 11% (inactive) | -17.7% (inactive) and 64.5% (inactive)
Oc1cc[c]([Hg][Cl])cc1 | 99% (active) | 99% (active) | 99.5% (active) and 100% (active) | 100% (active) | 100% (active) | 99.5% (active) and 99.7% (active) | 100% (active) | 99% (active) and 100% (active) | 99.1% (active) and 100% (active) | 99% (active) | 99% (active) | 98.2% (active) and 99.5% (active) | 99% (active) and 100% (active) | 99% (active) and 100% (active) | 99.6% (active) and 99.7% (active) | 99% (active) | 99% (active) | 99.2% (active) and 99.3% (active)
COC12[C@@H]3N[C@@H]3CN1C1=C(C(=O)C(NCCSSCCNC3=C(C)C(=O)C4=C(C3=O)C(COC(N)=O)[C@]3(OC)C5N[C@@H]5CN43)=C(C)C1=O)[C@@H]2COC(N)=O (stereo partly specified) | 35% (inactive) | 73% (active) | 63.1% (inactive) | 18% (inactive) | 82% (active) | 49% (inactive) | 41% (inactive) | 74% (active) | 3.55% (inactive) | 19% (inactive) | 53% (inactive) | 39.4% (inactive) | 17% (inactive) | 52% (inactive) | -8.85% (inactive) | 54% (inactive) | 93% (active) | 79% (active)
C[C@@H]1CC[C@@]2(NC1)O[C@H]1C[C@H]3[C@@H]4CC[C@H]5C[C@@H](O)CC[C@]5(C)[C@H]4CC[C@]3(C)[C@H]1[C@@H]2C | 45% (inactive) | 98% (active) | 92.8% (active) | 30% (inactive) | 98% (active) | 93.5% (active) | 61% (inactive) | 100% (active) | 93.9% (active) | 46% (inactive) | 99% (active) | 92% (active) | 46% (inactive) | 99% (active) | 93.5% (active) | 31% (inactive) | 98% (active) | 87.7% (active)
CCc1cc2c(cc1O)C(C)(C)CCC2(C)C | -1% (inactive) | 7% (inactive) | 98% (active) | -2% (inactive) | -7% (inactive) | 97.8% (active) | -3% (inactive) | 7% (inactive) | 52.5% (inactive) | 5% (inactive) | 10% (inactive) | 98% (active) | 3% (inactive) | 18% (inactive) | 43% (inactive) | 0% (inactive) | 4% (inactive) | 98% (active)
